Results on eight molecules are retold here after ChEMBL document CHEMBL1961873, “Compounds: GSK PKIS; Assays: Nanosyn kinase panel” (2012).

The term inhibition denotes the change of the read-out against control, counted positive when it falls.

Experiment [1] deals with Sphingosine kinase 1 (Homo sapiens) (UniProt Q9NYA1). The settings on record: at 1 µM.
Experiment [2] deals with T1, Sphingosine kinase 2 (Homo sapiens) (UniProt Q9NRA0).
T1 sequence (whole entry): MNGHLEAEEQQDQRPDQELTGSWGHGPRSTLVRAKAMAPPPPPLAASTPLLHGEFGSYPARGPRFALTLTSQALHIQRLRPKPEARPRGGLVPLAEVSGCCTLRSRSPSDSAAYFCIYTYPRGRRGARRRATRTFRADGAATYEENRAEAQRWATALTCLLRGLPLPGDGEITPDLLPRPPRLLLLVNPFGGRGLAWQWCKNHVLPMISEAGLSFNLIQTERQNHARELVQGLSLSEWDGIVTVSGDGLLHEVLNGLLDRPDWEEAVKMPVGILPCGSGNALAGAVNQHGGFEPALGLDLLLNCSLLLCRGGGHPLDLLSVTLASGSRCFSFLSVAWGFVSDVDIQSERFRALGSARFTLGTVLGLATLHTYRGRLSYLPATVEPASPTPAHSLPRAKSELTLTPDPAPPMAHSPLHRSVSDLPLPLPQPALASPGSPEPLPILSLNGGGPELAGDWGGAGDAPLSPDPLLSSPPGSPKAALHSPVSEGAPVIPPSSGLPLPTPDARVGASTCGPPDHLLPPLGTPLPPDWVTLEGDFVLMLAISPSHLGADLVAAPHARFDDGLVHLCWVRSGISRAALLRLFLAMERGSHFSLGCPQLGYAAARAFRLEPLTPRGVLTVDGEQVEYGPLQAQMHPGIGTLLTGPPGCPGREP
The settings on record: at 0.1 µM.

The target of experiment [3] is T1, Sphingosine kinase 2 (Homo sapiens). To be noted: at 1 µM.
The target of experiment [4] is Casein kinase II subunit alpha (Homo sapiens) (UniProt P68400). The settings on record: at 0.1 µM.
Chain of Casein kinase II subunit alpha (Homo sapiens) (P68400 whole entry, looked up): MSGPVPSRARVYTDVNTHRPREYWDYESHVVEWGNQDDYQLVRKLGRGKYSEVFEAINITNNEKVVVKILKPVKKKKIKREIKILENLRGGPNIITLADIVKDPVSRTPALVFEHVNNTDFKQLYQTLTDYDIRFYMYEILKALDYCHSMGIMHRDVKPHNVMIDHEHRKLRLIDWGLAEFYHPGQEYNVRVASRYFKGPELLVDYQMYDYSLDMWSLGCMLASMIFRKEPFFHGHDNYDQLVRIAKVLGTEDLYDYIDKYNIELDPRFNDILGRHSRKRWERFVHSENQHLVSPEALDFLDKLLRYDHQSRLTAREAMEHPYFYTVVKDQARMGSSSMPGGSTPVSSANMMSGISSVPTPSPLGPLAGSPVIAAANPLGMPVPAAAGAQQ
Experiment [5] shares this target. The settings on record: at 1 µM.
Experiment [6] concerns the target T2, Inhibitor of nuclear factor kappa-B kinase subunit alpha (Homo sapiens) (UniProt O15111).
T2 sequence (whole entry): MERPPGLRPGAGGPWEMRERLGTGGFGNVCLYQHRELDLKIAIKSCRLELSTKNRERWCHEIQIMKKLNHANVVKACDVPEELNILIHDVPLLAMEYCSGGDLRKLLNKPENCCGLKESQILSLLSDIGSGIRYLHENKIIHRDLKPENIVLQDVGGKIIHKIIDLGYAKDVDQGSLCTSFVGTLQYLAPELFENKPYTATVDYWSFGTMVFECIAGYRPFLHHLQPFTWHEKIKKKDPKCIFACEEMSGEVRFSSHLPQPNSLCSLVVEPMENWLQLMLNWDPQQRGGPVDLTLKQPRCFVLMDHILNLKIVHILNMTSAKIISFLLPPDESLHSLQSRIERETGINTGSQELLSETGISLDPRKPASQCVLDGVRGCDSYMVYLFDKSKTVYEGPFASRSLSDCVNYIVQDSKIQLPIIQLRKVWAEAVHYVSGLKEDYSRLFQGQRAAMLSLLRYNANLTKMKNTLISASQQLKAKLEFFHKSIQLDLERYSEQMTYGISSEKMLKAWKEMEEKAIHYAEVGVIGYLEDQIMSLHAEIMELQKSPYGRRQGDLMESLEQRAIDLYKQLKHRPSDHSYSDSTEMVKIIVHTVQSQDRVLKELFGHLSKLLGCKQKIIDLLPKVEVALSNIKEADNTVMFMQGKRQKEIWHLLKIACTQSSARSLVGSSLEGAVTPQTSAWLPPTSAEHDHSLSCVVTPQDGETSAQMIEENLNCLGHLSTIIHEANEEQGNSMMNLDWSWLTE
The settings on record: at 0.1 µM.

Experiment [7] addresses T2, Inhibitor of nuclear factor kappa-B kinase subunit alpha (Homo sapiens). The settings on record: at 1 µM.
Experiment [8] addresses T3, Inhibitor of nuclear factor kappa-B kinase subunit beta (Homo sapiens) (UniProt O14920).
T3 sequence (whole entry): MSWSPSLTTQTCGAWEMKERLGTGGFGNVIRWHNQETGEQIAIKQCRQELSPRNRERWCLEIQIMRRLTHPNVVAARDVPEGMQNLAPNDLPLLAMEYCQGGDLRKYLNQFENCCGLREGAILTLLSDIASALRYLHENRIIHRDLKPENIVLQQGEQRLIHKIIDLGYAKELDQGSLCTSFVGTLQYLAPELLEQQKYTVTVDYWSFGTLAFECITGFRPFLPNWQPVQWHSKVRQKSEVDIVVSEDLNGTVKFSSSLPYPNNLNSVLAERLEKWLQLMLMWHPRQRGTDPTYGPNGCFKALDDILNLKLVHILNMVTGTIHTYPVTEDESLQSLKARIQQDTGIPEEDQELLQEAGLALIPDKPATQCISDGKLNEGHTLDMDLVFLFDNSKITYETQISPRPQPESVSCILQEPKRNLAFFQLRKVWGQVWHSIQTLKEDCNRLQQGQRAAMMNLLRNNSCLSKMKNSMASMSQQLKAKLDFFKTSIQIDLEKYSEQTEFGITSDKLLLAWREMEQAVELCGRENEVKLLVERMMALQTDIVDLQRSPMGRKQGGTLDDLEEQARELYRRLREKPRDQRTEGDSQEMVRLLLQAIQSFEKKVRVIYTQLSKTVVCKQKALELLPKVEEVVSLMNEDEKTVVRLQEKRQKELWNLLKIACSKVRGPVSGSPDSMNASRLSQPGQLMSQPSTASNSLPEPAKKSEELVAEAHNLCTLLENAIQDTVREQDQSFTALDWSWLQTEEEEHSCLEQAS
The settings on record: at 0.1 µM.

The target in experiment [9] is T3, Inhibitor of nuclear factor kappa-B kinase subunit beta (Homo sapiens). To be noted: at 1 µM.
The target of experiment [10] is T4, Inhibitor of nuclear factor kappa-B kinase subunit epsilon (Homo sapiens) (UniProt Q14164).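 Also: mean inhibition of IKKε reported, from the GSK PKIS dataset.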
T4 sequence (whole entry): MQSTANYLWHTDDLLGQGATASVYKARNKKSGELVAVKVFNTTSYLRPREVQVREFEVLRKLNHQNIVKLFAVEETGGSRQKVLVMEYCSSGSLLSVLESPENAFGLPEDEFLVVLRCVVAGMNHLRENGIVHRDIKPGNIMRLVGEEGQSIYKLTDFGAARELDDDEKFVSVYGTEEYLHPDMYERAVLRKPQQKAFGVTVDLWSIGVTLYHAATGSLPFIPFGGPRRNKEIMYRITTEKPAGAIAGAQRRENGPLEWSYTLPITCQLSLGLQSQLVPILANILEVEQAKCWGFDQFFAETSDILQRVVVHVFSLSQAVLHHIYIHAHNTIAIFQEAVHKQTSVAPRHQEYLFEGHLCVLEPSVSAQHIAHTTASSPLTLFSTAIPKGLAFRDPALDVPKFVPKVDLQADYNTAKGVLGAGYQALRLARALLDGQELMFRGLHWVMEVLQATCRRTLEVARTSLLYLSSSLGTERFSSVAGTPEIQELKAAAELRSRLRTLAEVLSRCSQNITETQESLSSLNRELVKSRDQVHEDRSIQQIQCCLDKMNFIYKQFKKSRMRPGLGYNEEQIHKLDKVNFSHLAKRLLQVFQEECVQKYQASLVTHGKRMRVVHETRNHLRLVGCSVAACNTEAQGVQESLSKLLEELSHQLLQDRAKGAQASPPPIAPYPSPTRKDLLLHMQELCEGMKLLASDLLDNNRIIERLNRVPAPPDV
To be noted: at 0.1 µM.

Chain of Sphingosine kinase 1 (Homo sapiens) (Q9NYA1 whole entry): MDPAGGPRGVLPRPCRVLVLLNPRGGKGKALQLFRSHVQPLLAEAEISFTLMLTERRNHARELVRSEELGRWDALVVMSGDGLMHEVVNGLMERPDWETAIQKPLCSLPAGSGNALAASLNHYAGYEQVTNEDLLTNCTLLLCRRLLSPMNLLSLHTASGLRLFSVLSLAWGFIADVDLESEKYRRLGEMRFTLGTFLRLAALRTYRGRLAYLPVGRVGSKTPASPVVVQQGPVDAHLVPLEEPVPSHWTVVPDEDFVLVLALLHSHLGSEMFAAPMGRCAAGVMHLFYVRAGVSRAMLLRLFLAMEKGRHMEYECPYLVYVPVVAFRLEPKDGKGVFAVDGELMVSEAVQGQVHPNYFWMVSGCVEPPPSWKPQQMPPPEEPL

With `N#Cc1c(NC(=O)c2cccc3ccccc23)sc2c1CCCC2`, the inhibition in [1] is -0.69%; in [2] it was 1.73%; in [3] it was 0.03%; in experiment [4], 1.53%; in [5], -0.03%; in [6] it was 5.48%. Also, the inhibition in experiment [7] turned out to be 6.29%; in [8], 3.31%; in experiment [9] it was 2.19%; in experiment [10] it was 4.91%.
In the case of `COc1ccccc1Nc1ncc(-c2ccccc2)o1`, the inhibition in [1] was -6.75%; in experiment [2] it was -0.59%; in experiment [3], -0.16%; in [4] it was 6.18%; in experiment [5] it was 8.04%; in experiment [6], 10.7%. Besides, the inhibition in experiment [7] was found to be 9.03%; in experiment [8], 9.9%; in experiment [9] it was 9.61%; in experiment [10], 9.49%.
As for `COc1cc2ncn(-c3cc(O[C@H](C)c4ccccc4Cl)c(C(N)=O)s3)c2cc1OC`, the inhibition in [1] is -3.88%; in experiment [2], 0.33%; in experiment [3] it was -2.47%; in [4], 5.76%; in experiment [5] it was 19.5%; in experiment [6], 6.13%. Also, the inhibition in experiment [7] is 9.16%; in experiment [8], 3.99%; in experiment [9], 6.57%; in experiment [10], 8.51%.
As for `COc1ccc(-c2coc3ncnc(N)c23)cc1`, the inhibition in experiment [1] was 2.86%; in [2], 1.04%; in [3], -0.88%; in experiment [4], 4.06%; in [5], -2.3%; in experiment [6] it was 4.01%. Also, the inhibition was -4.53% in [7], 10.3% in experiment [8], 9.84% in experiment [9] and 5.67% in [10].
Regarding `Cc1nnc(-c2ccc(C)c(-c3ccc(C(=O)Nc4cccc(C#N)c4)cc3)c2)o1`, the inhibition was 0% in [1]; 0% in experiment [2]; 1.55% in experiment [3]; 1.51% in [4]; 6.5% in experiment [5]; 7.7% in [6]. Further, the inhibition stood at 4% in experiment [7], 3.09% in [8], 8.71% in experiment [9] and 3.28% in experiment [10].
Consider `NCc1ccc(-c2nc(-c3ccc(Cl)c(O)c3)c(-c3ccncc3)[nH]2)cc1`, for which the inhibition in experiment [1] was -0.71%; in experiment [2], -0.06%; in experiment [3], 0%; in [4], 0.86%; in experiment [5], 1.53%; in [6], 3.45%. For the same molecule, the inhibition in [7] was -3.91%; in [8] it was 1.08%; in experiment [9], 0.02%; in [10] it was 1.2%.
On to `O=C1NC(=O)C(N2CCc3ccccc32)=C1c1ccc(Cl)cc1`, for which the inhibition in experiment [1] was 2.74%; in [2] it was 0.69%; in experiment [3], 0.87%; in experiment [4], 1.59%; in experiment [5], -1.39%; in experiment [6], 5.45%. For the same molecule, the inhibition was determined as 4.39% in experiment [7], 5.07% in experiment [8], 4.89% in experiment [9] and 3.79% in experiment [10].
As for `COC(=O)Nc1nc2cc(Oc3cccc(NC(=O)Nc4cc(C(F)(F)F)ccc4F)c3)ccc2[nH]1`, the inhibition is 2.3% in experiment [1]; 0% in [2]; 0.65% in experiment [3]; -0.44% in [4]; -0.84% in experiment [5]; -3.67% in experiment [6]. Besides, the inhibition in experiment [7] came out at 4.99%; in experiment [8], 0.52%; in experiment [9], 1.91%; in experiment [10], 1.54%.
